Source: PubChem BioAssay (National Center for Advancing Translational Sciences (NCATS))
TDP1 inh: inhibitors of human tyrosyl-DNA phosphodiesterase TDP1; Q9NUW8; recombinant TDP1, AlphaScreen DNA substrate cleavage; Potency, µM (highest dose often 130 µM), for the others: top-dose activity change, negative = inhibition, actives largely listed as inhibitors; 350,000 tested, 0.28% active; AID 485290; also: nearly all actives have a fitted effect of over 40% in size
Target sequence (Q9NUW8 whole entry, looked up): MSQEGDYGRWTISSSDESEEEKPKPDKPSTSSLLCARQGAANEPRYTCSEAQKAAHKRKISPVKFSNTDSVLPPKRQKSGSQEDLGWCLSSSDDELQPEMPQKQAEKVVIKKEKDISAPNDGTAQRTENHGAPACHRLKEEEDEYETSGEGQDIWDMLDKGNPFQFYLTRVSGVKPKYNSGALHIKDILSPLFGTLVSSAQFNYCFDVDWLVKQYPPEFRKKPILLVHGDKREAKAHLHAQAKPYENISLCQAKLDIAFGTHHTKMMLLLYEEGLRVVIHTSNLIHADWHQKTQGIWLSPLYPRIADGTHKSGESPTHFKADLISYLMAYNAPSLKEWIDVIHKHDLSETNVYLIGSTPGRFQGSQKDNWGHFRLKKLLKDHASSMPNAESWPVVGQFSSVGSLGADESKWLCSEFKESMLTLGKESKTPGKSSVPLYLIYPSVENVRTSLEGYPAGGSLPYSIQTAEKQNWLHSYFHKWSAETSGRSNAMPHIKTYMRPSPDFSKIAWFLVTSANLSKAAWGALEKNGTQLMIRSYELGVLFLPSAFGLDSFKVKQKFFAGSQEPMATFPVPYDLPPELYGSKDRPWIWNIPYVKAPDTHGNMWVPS
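Steps: enzyme plus compound, 15 min RT; add biotin/phosphotyrosine-FITC oligonucleotide (15 nM final), react 5 min; add donor/acceptor beads (10 ug/ml final), 10 min; read AlphaScreen. Tdp1 at 1 nM final.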
PLK1 PBD block: blocks phosphopeptide binding to human PLK1 polo-box domain; P53350; Plk1 PBD binding of FITC phosphopeptide, fluorescence polarization; Potency, µM, without a hit: max response, negative = inhibition, hits mostly inhibitors; 360,000 tested, 2.8% active; also: series mostly up to about 57 µM; nearly all actives have a fitted effect of over 65% in size
KAT2A inh: blocks human GCN5L2 histone acetyltransferase; Q92830; GCN5L2 HAT assay, ThioGlo1 CoA-SH fluorescence; Potency, µM (highest dose often 58.9 µM), for the others: at the highest dose activity change, negative = inhibition, hits mostly inhibitors; 390,000 tested, 0.21% active; AID 504327
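Preincubate 20nM GCN5L2 with compound 15 min, RT → add 50uM ThioGlo1 + 75uM H3(1-25) + 70uM acetyl-CoA → read fluorescence 0 and 20 min. Primary qHTS; fluorescent artifacts likely.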
VDR inh: inhibitors of human vitamin D receptor | Potency, µM, without a hit: max response, negative = inhibition, usual class: inhibitors | AID 504847 | P11473 | 400,000 tested, 0.93% active | VDR-SRC2-3 peptide fluorescence polarization, 2 h
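VDR–SRC2-3 interaction, FP format. Cmpds 23 nl via pintool, brief spin, 2 h ambient incubation.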
DT40 TDP1 CPT: DT40-hTDP1 cell growth loss with CPT. chicken DT40 Tdp1-/-;hTDP1 cells + 20 nM CPT, ATP luminescence, 48 h. Potency, µM (doses to about 46.2 µM), without a hit: at the highest dose activity change, negative = growth inhibition, most hits filed as inhibitors. 420,000 tested, 12% active. AID 686979; also: nearly all actives have a fitted effect of over 55% in size
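Chicken DT40 Tdp1-/- cells stably complemented with human TDP1 were seeded at 400 cells/well in medium containing 20 nM camptothecin, exposed to pin-transferred compounds, and grown at 37 °C for at least 48 hr. Viability was read as ATP luminescence.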
DT40 TDP1 no CPT: qHTS for Inhibitors of human tyrosyl-DNA phosphodiesterase 1 (TDP1): qHTS in cells in absence of CPT | Potency, µM (doses to about 46.2 µM), for inactives: top-dose activity change, negative = growth inhibition, hits mostly inhibitors | DT40 Tdp1-/- hTDP1 cells, no CPT, ATP luminescence, 48 h | AID 686978, 2013 | 420,000 tested, 15% active; also: nearly all actives have a fitted effect of over 55% in size
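No-CPT arm: Tdp1-/-;hTDP1 DT40 cells (400/well) plus compounds, incubated ≥48 hr at 37 °C. Readout CellTiter-Glo luminescence.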
* marks the source's active call; other numbers are inactive results; ? = inconclusive; nt = no result shown; [ ] = another dose, or the depositor's remark. Shown are actives, neighbours in structure and some others; about 18% of the full set was active somewhere. Calls follow the shape of the dose curve; as a rule, active = well fitted curve in the direction sought with a large enough effect; inconclusive = small, poorly fitted or top-dose-only effect, or another doubt; inactive = no such curve, though single readings can be large; an effect the other way counts as inactive or inconclusive. % is scaled to controls: 0 for no effect and ±100 for the full control effect; potency is read from the fitted curve at half-maximal effect.

SMILES | TDP1 inh | PLK1 PBD block | KAT2A inh | VDR inh | DT40 TDP1 CPT | DT40 TDP1 no CPT
Cc1nc2ccccn2c1-c1ccnc(=S)[nH]1 | 2.6% | 26.7µM* | ? | ? | 5.8µM* | 23.1µM*
Cn1c(=S)ccc2ccccc21 | 0.0% | 26.7µM* | -10.7% | -25.8% | -19.2% | -26.6%
C=CCN(C(=O)CSc1nc2c(sc3ccccc32)c(=O)n1CCN(CC)CC)c1ccccc1 | 10.8% | -8.9% | -7.3% | ? | 18.4µM* | 16.4µM*
Cc1cccc(CCNCc2c(C(=O)O)c(C)n(-c3ccccc3)c2C)c1 | nt | 0.1% | ? | -11.9% | -26.4% | -24.2%
Cc1cc(-c2csc(NC(=O)c3ccc(C#N)cc3)n2)c(C)n1Cc1ccco1 | 3.2% | -7.2% | -3.5% | 0.8% | 9.8% | -29.1%
COc1ccc(S(=O)(=O)N2CCOCC2)cc1NC(=O)C1CCCN1C(=O)c1cccs1 (stereo unspecified) | 0.5%[56.1 µM] | -17.1% | -4.2% | -5.3% | 0.259µM* | ?
COc1ccc(OC)c(CNC(=O)c2cnc3c(C)cccn3c2=O)c1 | 2.5% | nt | -7.6% | -4.0% | 4.4% | 4.4%
Cc1ccc(S(=O)(=O)NCCC(=O)N2CCOCC2)cc1C | -8.0%[0.505 µM] | 2.5% | -18.8% | -7.9% | -1.2% | -2.0%
COc1ccc(C)c2sc(N(Cc3cccnc3)C(=O)c3cccs3)nc12 | 5.2% | nt | -3.2% | 14.6% | ? | ?
Cc1cc2nc(N=C(N)N)nc(C)c2cc1C | 3.6% | -8.4% | -2.0% | 11.0% | 14.6µM* | 8.2µM*
CC(=O)Nc1ccc(/C=N/Nc2nc3ccccc3[nH]2)cc1 | -1.9% | -3.0% | -4.6% | 16.1% | -29.8% | -8.6%
CCN(C(=O)COC(=O)/C=C/c1ccco1)C1CCCCC1 | 20µM* | -22.4% | -9.4% | -8.0% | 1.0% | -15.2%
Oc1cc(OCc2ccccc2)ccc1-c1[nH]ncc1-c1ccccc1 | 5.6% | 5.1% | -8.8% | 2.3% | 10.3µM* | 11.6µM*
C=CCNCCCCOc1ccccc1-c1ccccc1 | -2.6% | 1.2% | -4.5% | -12.8% | ? | ?
Cc1cc(C)nc(/N=C(\N)Nc2cccc([N+](=O)[O-])c2)n1 | -5.4% | 1.1% | 32.4% | 0.2% | ? | ?
COc1ccc(C2CC(c3ccccc3)=NN2C(=O)c2cccs2)cc1 (stereo unspecified) | 5.2% | 2.7% | -16.0% | 17.5% | 23.1µM* | ?
CCOC(=O)c1c(C)oc2ccc(NS(=O)(=O)c3ccc(C(=O)O)cc3)cc12 | -8.2% | -20.2% | -1.4% | -9.5% | 19.6% | -8.3%
C[C@H]1COC(=O)[C@H](Cc2ccc(F)cc2)C/C=C\C[C@@H](CC(=O)N(CCO)Cc2ccccc2)C(=O)N1 | 0.3% | -14.2% | 3.4% | -4.1% | 14.6µM* | 20.6µM*
CC1(C(=O)NS(=O)(=O)c2cccs2)CCN1C(=O)CC1CCCCC1 (stereo unspecified) | nt | -11.3% | nt | nt | -4.7% | 4.3%
Cc1ccc(CN2C(=O)SC(Nc3ccc(Cl)cc3)C2=O)cc1 (stereo unspecified) | 1.1% | nt | -9.0% | 8.4% | ? | ?
CSc1ncccc1C(=O)NNC(=O)c1ccc(NS(=O)(=O)c2cccs2)cc1 | nt | 2.3% | -6.9% | -1.5% | 0.0% | 8.7%
CC(=O)N1CCc2cc(Br)cc(S(=O)(=O)NCCCN(C)Cc3ccccc3)c21 | -0.2% | -13.4% | -0.7% | -14.2% | -0.4% | ?
COc1ccc(-c2nn(C)c3sc(C(=O)NCc4ccco4)cc23)cc1OC | 6.5% | 26.7µM* | -8.3% | 6.3% | ? | 20.6µM*
CCOC(=O)c1nc(S(C)(=O)=O)ncc1Cl | 4.1% | 21.2µM* | 2.3% | 56.2µM* | 4.11µM* | 3.66µM*
CCn1c(=NC(=O)CS(=O)(=O)c2ccc(C)cc2)sc2cccc(OC)c21 | nt | 1.3% | -15.8% | -3.6% | ? | 16.4µM*
CCOC(=O)c1c(-c2ccc(C)c(C)c2)csc1NC(=O)C1CC=CCC1C(=O)O (stereo unspecified) | 1.5% | ? | -6.9% | -16.2% | ? | ?
Cc1ccc(S(=O)(=O)N(CC(=O)Nc2ccc3c(c2)OCO3)c2cc(Cl)cc(Cl)c2)cc1 | -0.4%[12.3 µM] | nt | -9.2% | -0.9% | ? | ?
